Values joined by “and” are separate entries in the source; they are usually repeats but may differ in a detail not shown here. Equal values may be shown once. Records with an inconclusive call do not appear. Values without a mark were called inactive. Active and inactive are the calls of the source. Unless noted, the call rests on the fitted dose curve; in most records, active means well fitted curve in the direction sought with a large enough effect in the repeat runs; inconclusive means weak or mixed curves; inactive means no such curve, though single readings can be large; an effect the other way counts as inactive or inconclusive.

This passage reports outcome and Potency results from PubChem BioAssay (Tox21).

Experiment [1] in a line: qHTS assay to identify small molecule agonists of the vitamin D receptor (VDR) signaling pathway - cell viability counter screen (AID 743224). Further: series mostly up to about 63 µM; nearly all actives have a fitted effect of over 50% in size. The method, boiled down: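 VDR-bla cells, 4 h after plating, exposed to compounds for 16 h at 37C; viability then read in the same wells as CellTiter-Glo luminescence after 30 min at room temperature, following the bla FRET read.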
On the technique in general: qHTS replaces the single test concentration by a dilution series.

The nature of experiment [2]: qHTS assay to identify small molecule antagonists of the vitamin D receptor (VDR) signaling pathway - cell viability counter screen (AID 743225). Further: nearly all actives have a fitted effect of over 50% in size. The procedure, abridged:
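Compounds were pinned onto VDR-bla HEK 293T cells together with 1-alpha,25-dihydroxyvitamin D3 at 3 nM final. After 16 h at 37C and 5% CO2 plus the reporter readout, cell viability was measured by CellTiter-Glo luminescence (30 min, room temperature).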

Experiment [3] in a line: qHTS assay to identify small molecule agonists of the NFkB signaling pathway (AID 1159509; active means well fitted curve in the direction sought with a large enough effect in the signal ratio in the repeat runs, not every such curve was filed as active; the % refers to the signal ratio; further: series mostly up to about 61 µM). The procedure, abridged: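 NFkB-bla ME-180 cells carry a beta-lactamase reporter under an NF-kB response element. They were plated overnight, then exposed to compounds for 5 h at 37 C. Read-out is LiveBLAzer FRET after 1.5 hr at room temperature (405 nm excitation; 460/530 nm emission).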

The nature of experiment [4]: qHTS assay to identify small molecule agonists of the endoplasmic reticulum stress response signaling pathway (AID 1159516; active means well fitted activation curve with a large enough effect in the signal ratio in the repeat runs, not every such curve was filed as active; the % refers to the signal ratio). The procedure, abridged:
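CellSensor ESRE-bla HeLa cells, 1,500 per well, plated overnight, then exposed to compounds for 5 hr at 37 C. Beta-lactamase reporter read with LiveBLAzer B/G FRET substrate after 2 hr at room temperature, 405 nm excitation, 460 and 530 nm emission.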

A short description of experiment [5]: qHTS assay to identify small molecule agonists of the endoplasmic reticulum stress response signaling pathway - cell viability counter screen (AID 1159517; calls by dose curve;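 further: HeLa cells carrying an ER stress response element beta-lactamase reporter; series mostly up to about 61 µM; nearly all actives have a fitted effect of over 50% in size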). The procedure, abridged:
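HeLa cells carrying an ESRE-driven beta-lactamase reporter receive compound for 5 hr at 37 C. Cell viability is then gauged with CellTiter-Glo by luminescence, 30 min at room temperature.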

Experiment [6] is described as follows: qHTS assay to identify small molecule antagonists of the retinoid-related orphan receptor gamma (ROR-gamma) signaling pathway - cell viability counter screen (AID 1159520). Further: nearly all actives have a fitted effect of over 50% in size. The procedure, abridged:
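Cytotoxicity was read from cellular ATP (CellTiter-Glo luminescence) after 16 hr at 37 C with 1 uM doxycycline induction. The inducer was added 2 hr after compound transfer to Tet-on ROR gamma CHO cells.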

Experiment [7] deals with Nuclear receptor ROR-gamma (Homo sapiens) (UniProt P51449). The experiment is described as follows: qHTS assay to identify small molecule antagonists of the retinoid-related orphan receptor gamma (ROR-gamma) signaling pathway (AID 1159521). The procedure, abridged: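 Test compounds were applied to Tet-on RORγ CHO cells 2 h ahead of doxycycline hyclate (1 uM final). Luciferase reporter activity was quantified by luminescence after 16 h at 37 C and 5% CO2.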

Experiment [8] can be described thus: qHTS assay to identify small molecule agonists of the AP-1 signaling pathway - cell viability counter screen (AID 1159525; calls by dose curve; further: nearly all actives have a fitted effect of over 55% in size). The procedure, abridged:
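Luminescent ATP readout (Cell Titer Glo, 30 min RT), normalised to DMSO and tetra n-octyl ammonium bromide controls. Cells were ME-180 AP-1-bla in 0.5% dialyzed FBS Opti-MEM, with a 5 h, 37 °C compound exposure.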

The nature of experiment [9]: qHTS assay to identify small molecule agonists of the AP-1 signaling pathway (AID 1159526; calls by dose curve; further: potency means the concentration at half of the fitted maximal effect).
The target in experiment [10] is Retinoic acid receptor RXR-alpha (Homo sapiens) (UniProt P19793). The experiment is described as follows: qHTS assay to identify small molecule agonists of the RXR signaling pathway (AID 1159527; calls by dose curve; further: nearly all actives have a fitted effect of over 35% in size). The method, boiled down: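 Using 9-cis retinoic acid as the reference agonist, chemicals were tested in HEK 293T cells […] for 16 hr; substrate loading lasted 2 hr at room temperature.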

Experiment [11] in a line: qHTS assay to identify small molecule agonists of the RXR signaling pathway - cell viability counter screen (AID 1159529). The procedure, abridged:
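Compounds dissolved in DMSO were pinned onto HEK 293T cells carrying a beta-lactamase reporter under RXR-alpha control and incubated 16 hr. Cytotoxicity was then quantified by CellTiter-Glo luminescence.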

Experiment [12] in a line: qHTS assay to identify small molecule antagonists of the retinoid acid receptor (RAR) signaling pathway - cell viability counter screen (AID 1159551). Further: nearly all actives have a fitted effect of over 35% in size. The procedure, abridged:
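C3RL4 RARE-luciferase cells, 1,000/well, incubated overnight, then dosed with compound plus 1 uM retinol (final). After 6 hr at 37 C, viability read by CellTiter-Glo ATP luminescence following 30 min at room temperature.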

Experiment [13] is described as follows: qHTS assay to identify small molecule antagonists of the retinoic acid receptor (RAR) signaling pathway (AID 1159552; further: nearly all actives have a fitted effect of over 50% in size). The method, boiled down:
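Test chemicals and DMSO controls were pin-transferred onto C3RL4 cells a day after seeding; retinol (1 uM final) followed at once. Luminescent reporter output was quantified after 6 hr of co-incubation and 30 min with detection reagent.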

Experiment [14] in a line: qHTS assay to identify small molecule agonists of the retinoic acid receptor (RAR) signaling pathway (AID 1159553). The method, boiled down: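 C3RL4 RARE-luciferase cells were seeded at 1,000/well and grown overnight at 37 C, then exposed to compounds for 6 hr at 37 C, 5% CO2. Luciferase reagent was added and luminescence was read after 30 min at room temperature.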

Retinoic acid receptor RXR-alpha (Homo sapiens), sequence (P19793 whole entry, looked up): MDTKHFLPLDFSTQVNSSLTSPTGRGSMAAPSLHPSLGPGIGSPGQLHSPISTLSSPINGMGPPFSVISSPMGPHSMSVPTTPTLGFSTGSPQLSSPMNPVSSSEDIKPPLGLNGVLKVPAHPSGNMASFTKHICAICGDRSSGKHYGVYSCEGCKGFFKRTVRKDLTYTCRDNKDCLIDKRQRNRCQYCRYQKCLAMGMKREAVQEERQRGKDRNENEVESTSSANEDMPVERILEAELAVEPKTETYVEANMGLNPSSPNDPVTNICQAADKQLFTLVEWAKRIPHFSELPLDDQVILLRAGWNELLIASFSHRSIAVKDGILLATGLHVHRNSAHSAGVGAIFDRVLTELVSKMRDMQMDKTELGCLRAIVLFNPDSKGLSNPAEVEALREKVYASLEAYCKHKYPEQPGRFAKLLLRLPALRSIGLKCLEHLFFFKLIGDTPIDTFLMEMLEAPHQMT

`CC(=O)OCCOC(C)=O`: the call in [1], in experiment [2], in [3], in experiment [4], in experiment [6] and in [8] was inactive. Besides, the outcome in experiment [11] and in [12] was inactive. For the same molecule, the Potency result in [5], in experiment [7], in [9] and in experiment [10] was “inactive” throughout.

Take `CCO[Si](CCC#N)(OCC)OCC`: the call in experiment [1], in [2], in experiment [3], in [4], in [6] and in experiment [8] was inactive. The result in [11] and in experiment [12] was inactive. Further, the Potency entry in [5], in [7], in experiment [9] and in [10] was “inactive” each time.

Regarding `COc1cc(OC)c(C(=O)CCCN2CCCC2)c(OC)c1`, the molecule was classed as inactive in experiment [1], in experiment [2], in [3], in [4], in experiment [6] and in experiment [8]. For the same molecule, the molecule was called inactive in experiment [11] and in experiment [12]. The Potency entry in [5], in experiment [7], in experiment [9] and in experiment [10] was “inactive” throughout.

As for `CC1(C)S[C@@H]2[C@H](NC(=O)COc3ccccc3)C(=O)N2[C@H]1C(=O)O`, the call in [1], in experiment [2], in [3], in [4], in experiment [6] and in [8] was inactive. The result in experiment [11], in experiment [12] and in experiment [13] was inactive. The Potency result in experiment [5], in [7], in experiment [9], in experiment [10] and in experiment [14] was “inactive” throughout.

Regarding `CC(=O)CCC=C(C)C`, the result in [1], in experiment [2], in experiment [3], in experiment [4], in experiment [6] and in [8] was inactive. Further, the molecule was classed as inactive in experiment [11], in experiment [12] and in [13]. The Potency entry in experiment [5], in experiment [7], in [9], in experiment [10] and in experiment [14] was “inactive” in each case.

As for `O=C1c2ccccc2CCc2ccccc21`, the molecule was classed as inactive in experiment [1], in [2], in experiment [3], in [4], in experiment [6] and in experiment [8]. For the same molecule, the molecule was classed as inactive in [11] and in experiment [12]. Also, the Potency result in experiment [5], in experiment [7] and in [10] was “inactive” throughout. Moreover, the Potency in [9] was 35.4 µM (active) and 23.9 µM (active).

On to `CN(C)c1ccc(Cc2ccc(N(C)C)cc2)cc1`, for which the outcome in experiment [1], in experiment [2], in [3], in experiment [4], in experiment [6] and in [8] was inactive. Besides, the call in experiment [11], in experiment [12] and in experiment [13] was inactive. Further, the Potency entry in experiment [5], in experiment [7], in experiment [9], in experiment [10] and in [14] was “inactive” throughout.

Take `C[C@]12CC[C@@H]3c4ccc(O)cc4CC[C@H]3[C@@H]1C[C@@H](O)[C@@H]2O`: the result in experiment [1], in [2], in [3], in experiment [4], in experiment [6] and in [8] was inactive. Further, the outcome in experiment [11] and in [12] was inactive. For the same molecule, the Potency entry in experiment [5], in [7], in [9], in [10] and in experiment [14] was “inactive” throughout.

In the case of `COC(=O)c1cccnc1`, the molecule was called inactive in experiment [1], in experiment [2], in experiment [3], in experiment [4], in experiment [6] and in [8]. Also, the call in experiment [11], in [12] and in [13] was inactive. In addition, the Potency entry in experiment [5], in experiment [7], in [9], in [10] and in experiment [14] was “inactive” in each case.

On to `CC(CCl)OP(=O)(OC(C)CCl)OC(C)CCl` (configuration not stated), for which the molecule was classed as inactive in [1], in experiment [2], in experiment [3], in [4], in experiment [6] and in [8]. In addition, the molecule was called inactive in [11], in [12] and in experiment [13]. In addition, the Potency entry in experiment [5], in experiment [7], in experiment [9], in experiment [10] and in experiment [14] was “inactive” in each case.

Turning to `NC(=S)NNC(N)=S`, the result in experiment [1], in experiment [2], in [3], in [4], in experiment [6] and in experiment [8] was inactive. Moreover, the outcome in experiment [11] and in experiment [12] was inactive. Further, the Potency result in experiment [5], in [7], in [9], in experiment [10] and in experiment [14] was “inactive” throughout.

`O=C(O)c1ccc(S(=O)(=O)N(Cl)Cl)cc1`: the result in experiment [1], in experiment [2], in [3], in [4], in experiment [6] and in experiment [8] was inactive. In addition, the molecule was classed as inactive in experiment [11] and in experiment [12]. In addition, the Potency result in [5], in [7], in experiment [9], in [10] and in experiment [14] was “inactive” in each case.

On to `CCCCCC(=O)O`, for which the result in [1], in experiment [2], in experiment [3], in experiment [4], in experiment [6] and in experiment [8] was inactive. Besides, the result in experiment [11], in experiment [12] and in experiment [13] was inactive. In addition, the Potency entry in experiment [5], in experiment [7], in experiment [9], in experiment [10] and in [14] was “inactive” each time.

As for `C=CC[N+](C)(C)CC=C`, the call in experiment [1], in experiment [2], in [3], in [4], in experiment [6] and in experiment [8] was inactive. The molecule was called inactive in experiment [11], in experiment [12] and in experiment [13]. The Potency entry in [5], in experiment [7], in [9], in experiment [10] and in experiment [14] was “inactive” throughout.

As for `CCCCCCCCCCCCCCCCO`, the molecule was called inactive in experiment [1], in [2], in experiment [3], in experiment [4], in experiment [6] and in [8]. The molecule was called inactive in experiment [11], in experiment [12] and in experiment [13]. Also, the Potency result in experiment [5], in [7], in [9], in experiment [10] and in [14] was “inactive” in each case.

Turning to `O=S(=O)(O)c1ccc(N=Nc2c(O)ccc3cc(S(=O)(=O)O)ccc23)cc1`, the molecule was classed as inactive in experiment [1], in [2], in experiment [3], in experiment [4], in experiment [6] and in experiment [8]. For the same molecule, the molecule was called inactive in experiment [11] and in experiment [12]. The Potency result in experiment [5], in [7], in [9], in experiment [10] and in experiment [14] was “inactive” each time.
